Results on 46 compounds are retold here after ChEMBL document CHEMBL3988442, “University of Dundee, Small-Polar-MMV Screening Library” (2021).

Each structure is given as a SMILES string.

Experiment [1] addresses T1, Aspartate--tRNA(Asp/Asn) ligase (Mycobacterium tuberculosis (strain ATCC 25618 / H37Rv)) (UniProt P9WFW3).
T1 sequence (whole entry): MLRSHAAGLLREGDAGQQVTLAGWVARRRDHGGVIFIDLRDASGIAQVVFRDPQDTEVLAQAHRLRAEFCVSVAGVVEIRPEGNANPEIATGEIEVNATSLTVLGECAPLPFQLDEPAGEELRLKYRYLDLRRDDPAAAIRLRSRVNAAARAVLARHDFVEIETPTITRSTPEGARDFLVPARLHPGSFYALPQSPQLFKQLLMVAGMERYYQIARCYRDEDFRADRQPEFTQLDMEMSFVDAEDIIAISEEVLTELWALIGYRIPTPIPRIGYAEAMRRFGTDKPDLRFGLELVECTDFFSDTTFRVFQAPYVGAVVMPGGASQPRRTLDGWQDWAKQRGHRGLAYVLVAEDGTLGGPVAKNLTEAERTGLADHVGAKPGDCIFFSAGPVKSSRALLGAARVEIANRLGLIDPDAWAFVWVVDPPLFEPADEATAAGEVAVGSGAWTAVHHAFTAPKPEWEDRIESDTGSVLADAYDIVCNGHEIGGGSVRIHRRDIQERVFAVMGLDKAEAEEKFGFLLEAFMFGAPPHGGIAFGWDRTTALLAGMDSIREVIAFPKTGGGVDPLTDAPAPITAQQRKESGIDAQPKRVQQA
The experiment in a line: Assay for Asp RNA synthetase-1 from Mycobacterium tuberculosis. The experiment is classed as functional. More on the design: scale not given: direction of the effect not stated beside the values. As to conditions: 30 µM.

Experiment [2] concerns the target Shiga toxin 2 (Escherichia coli O157:H7) (UniProt P09385+P09386). In words: E. coli 0.157:H7 Shiga Toxin SOP - stx2 screening assay. The experiment is classed as functional. As to conditions: 30 µM. Also on record: scale not given: direction of the effect not stated beside the values.

Turning to `COC(=O)c1ccc(C2CC(=O)Oc3cc(C)[nH]c(=O)c32)cc1` (configuration not stated), the values for the Percent Effect in experiment [1] and in experiment [2] were -5.75% and -8.85%, respectively.
For the compound `Cc1cn2c(n1)CCC(NC(=O)c1cc(Br)cn1C)C2` (configuration not stated), the values for the Percent Effect in experiment [1] and in experiment [2] were -1.87% and -34.8%, respectively.
Turning to `CSC(C)C(=O)N1CCCN(Cc2cscn2)CC1` (configuration not stated), the Percent Effect in experiment [1] was -6.57%; in experiment [2], 25.4%.
The corresponding values for `Cc1ccc(S(=O)(=O)NC2CC2)cc1C` are -2.59% and -0.587%.
The like results for `Cc1ccc(C(CNCc2ccncc2)N2CCOCC2)s1` (configuration not stated) were, in that order, 2.18% and -29.8%.
Take `Cc1ccoc1C(=O)NC1CCN(Cc2cccc3c2OCCO3)CC1`: the figures for the Percent Effect in experiment [1] and in experiment [2] were -2.4% and -34.8%, respectively.
The corresponding values for `COc1ccc(CN(C)C(=O)CCc2c(C)nc(C)[nH]c2=O)cc1OC` are -5.24% and -6.32%.
On to `CC(=O)NCC(=O)N1CCOC2(CCCN(c3cccnc3)C2)C1` (configuration not stated), for which the values for the Percent Effect in experiment [1] and in experiment [2] were 1.34% and -31.3%, respectively.
The corresponding values for `CCc1nc(C)c(C(=O)NCCN2CCC(C)CC2)s1` are -0.879% and -68.3%.
The corresponding values for `O=C(Cc1ccc2c(c1)OCCO2)NC1CCN(CC(F)F)CC1` are -1.24% and 11%.
For `Cc1ccc(C)c(NC(=O)Nc2c[nH]c(=O)[nH]c2=O)c1`, the Percent Effect is -1.44% in experiment [1] and 2.86% in experiment [2].
With `O=C1COC2(COCCN(Cc3ccsc3)C2)CN1c1ccc(F)cc1` (configuration not stated), the Percent Effect in experiment [1] is 2.55%; in experiment [2] it was -4.46%.
The corresponding values for `CC(O)CN1CCN(Cc2nnc(C3CC3)o2)CC1` (configuration not stated) are 0.971% and -17.9%.
The like results for `COc1ncccc1NC(=O)C1CCN(S(C)(=O)=O)CC1` were, in that order, -1.61% and -91.6%.
The like results for `N#Cc1ccc(OCCNc2cccc(C(=O)N3CCOCC3)c2)cc1` were, in that order, 1.46% and -43.4%.
`CCc1nnc2n1CCN(C(=O)c1csc(-c3cnn(C)c3)n1)C2`: the results for the Percent Effect in experiment [1] and in experiment [2] were 0.836% and -15.8%, respectively.
Regarding `CSc1ccccc1CN1CCn2nc(CNC(C)=O)cc2C1`, the Percent Effect was 6.15% in experiment [1] and -66.1% in experiment [2].
On to `CC(=O)Nc1ccc(-n2ccc3nc(N4CCCC4)ncc3c2=O)cc1`, for which the Percent Effect was 4.09% in experiment [1] and -9.95% in experiment [2].
The like results for `COCC1c2nnn(CC3CC3)c2CCN1C(=O)c1ccnnc1` (configuration not stated) were, in that order, -4.7% and -8.58%.
Turning to `Cn1cc(CN2CCc3c(nc(-c4ccccn4)[nH]c3=O)C2)cn1`, the values for the Percent Effect in experiment [1] and in experiment [2] were -3.63% and -0.78%, respectively.
Regarding `O=C(NC[C@]12COC[C@H]1CN(Cc1nccs1)C2)N1CCCC1`, the values for the Percent Effect in experiment [1] and in experiment [2] were 1.45% and -23.5%, respectively.
Turning to `Cc1cc(CN2CCN(C(c3ccccc3)c3ccccc3)CC2)no1`, the Percent Effect is 0.857% in experiment [1] and 10.7% in experiment [2].
On to `Cn1cc(CN2C[C@@H]3COC[C@]3(COc3ccc(C#N)cn3)C2)cn1`, for which the Percent Effect is 3.33% in experiment [1] and -7.69% in experiment [2].
The like results for `CS(=O)(=O)CCC(=O)NC1(c2cccc(Br)c2)CC1` were, in that order, 5.45% and 3.23%.
As for `CC(C)c1n[nH]c(C2CN(C(=O)c3cccc4cn[nH]c34)CCO2)n1` (configuration not stated), the Percent Effect turned out to be 7.47% in experiment [1] and 9.23% in experiment [2].
The like results for `CC(=O)NC1CCCN(C(=O)Nc2cnc3c(cnn3C(C)C)c2)C1` (configuration not stated) were, in that order, -4.11% and 18%.
The corresponding values for `c1csc(-c2nc(CN3CCn4c(nnc4C4CC4)C3)co2)c1` are -3.42% and 1.36%.
The corresponding values for `CC(C)CN1Cc2c(C(=O)N(C)C)ncn2-c2ccccc2S1(=O)=O` are -2.86% and 4.89%.
Take `O=C(c1ccc(F)c(F)c1)N1CCCSCC1CN1CCCC1` (configuration not stated): the results for the Percent Effect in experiment [1] and in experiment [2] were 3.66% and 2.2%, respectively.
As to `COc1ccc(CN(C)CC2CCCN2c2cccnn2)cc1F` (configuration not stated), the values for the Percent Effect in experiment [1] and in experiment [2] were 0.346% and 3.14%, respectively.
As to `COc1cccc(CCNS(=O)(=O)c2ccc(NC(C)=O)cc2)c1`, the Percent Effect in experiment [1] is -1.32%; in experiment [2] it was -9.96%.
As for `CC(C)=CCN1CCOC(Cn2nc(C)cc2C)C1` (configuration not stated), the Percent Effect in experiment [1] was -3.08%; in experiment [2] it was 24.4%.
Turning to `CCN1CCN(c2ccc(F)cc2C(C)NCc2noc(C)n2)CC1` (configuration not stated), the Percent Effect in experiment [1] is -3.26%; in experiment [2], -6.75%.
Take `COc1cccc(C(=O)N2CCCC(c3cc(C)[nH]n3)C2)c1OC` (configuration not stated): the Percent Effect in experiment [1] was -1.08%; in experiment [2], 27%.
For `CCCC(=O)N1CCC2(CC1)CC(NC(C)=O)c1ccccc1O2` (configuration not stated), the Percent Effect is -5.26% in experiment [1] and -24.9% in experiment [2].
Regarding `CCn1ccnc1CN1CCC(CCC(=O)Nc2ccccc2Cl)CC1`, the Percent Effect in experiment [1] was -0.673%; in experiment [2] it was -30.9%.
Consider `Cc1cccc(C2(CNC(=O)CCNS(C)(=O)=O)CCCC2)c1`, for which the results for the Percent Effect in experiment [1] and in experiment [2] were -6.94% and -8.2%, respectively.
On to `CCOc1ccc(NC(=O)CN2CCN(c3nccn3C)CC2)cc1`, for which the values for the Percent Effect in experiment [1] and in experiment [2] were -3.86% and -64.8%, respectively.
The corresponding values for `O=C(CC1CC1)N1CCC2(CC1)CN(c1ncccn1)CCO2` are -1.87% and 5.46%.
Take `O=C(Nc1ccc(F)cc1F)Nc1c[nH]c(=O)[nH]c1=O`: the Percent Effect in experiment [1] was 1.82%; in experiment [2], -4.74%.
In the case of `Cc1n[nH]c(C)c1-c1cnc(CC2CCN(C)C2)cn1` (configuration not stated), the Percent Effect in experiment [1] is -0.897%; in experiment [2] it was -18.2%.
As for `N#Cc1ncn(CCC(=O)Nc2ccc(Cl)cc2F)n1`, the Percent Effect in experiment [1] is 10.4%; in experiment [2], -41%.
The like results for `CCOc1nc2cccnc2n(CC(=O)NCCOC)c1=O` were, in that order, -2.81% and -9.03%.
In the case of `CC(C)CN1C(=O)c2ccc(C(=O)NCCc3c[nH]cn3)cc2C1=O`, the Percent Effect in experiment [1] was 0.813%; in experiment [2] it was -22.9%.
The like results for `CC(C)Oc1ncccc1CNC(=O)c1cc[nH]n1` were, in that order, -1.4% and 18.4%.
For `Cc1cccc(CN2CCC3(CCN(Cc4ccccn4)C3)C2=O)c1` (configuration not stated), the figures for the Percent Effect in experiment [1] and in experiment [2] were 0.956% and -19.6%, respectively.
